Measured values reported in PubChem BioAssay AID707 (Columbia University Molecular Screening Center, 2007).
The campaign covered roughly 91,000 compounds. About 310 (0.34%) were called active. Many of the other results were omitted from the sample, so actives are more common in it than they were. Unmarked numbers belong to inactive results. No stated cut-off is given here; in the data, active means inhibition above about 80%; inactive means the rest.

Each molecule was assayed against Bifunctional epoxide hydrolase 2 (Homo sapiens) (UniProt P34913) (assay: sEH enzyme activity blockers – biochemical, human sEH, primary screen (AID 707)). Settings: recombinant human sEH enzymatic activity assay; at 2 µM; stronger effect = higher value.
Sequence of Bifunctional epoxide hydrolase 2 (Homo sapiens) (P34913 whole entry, looked up): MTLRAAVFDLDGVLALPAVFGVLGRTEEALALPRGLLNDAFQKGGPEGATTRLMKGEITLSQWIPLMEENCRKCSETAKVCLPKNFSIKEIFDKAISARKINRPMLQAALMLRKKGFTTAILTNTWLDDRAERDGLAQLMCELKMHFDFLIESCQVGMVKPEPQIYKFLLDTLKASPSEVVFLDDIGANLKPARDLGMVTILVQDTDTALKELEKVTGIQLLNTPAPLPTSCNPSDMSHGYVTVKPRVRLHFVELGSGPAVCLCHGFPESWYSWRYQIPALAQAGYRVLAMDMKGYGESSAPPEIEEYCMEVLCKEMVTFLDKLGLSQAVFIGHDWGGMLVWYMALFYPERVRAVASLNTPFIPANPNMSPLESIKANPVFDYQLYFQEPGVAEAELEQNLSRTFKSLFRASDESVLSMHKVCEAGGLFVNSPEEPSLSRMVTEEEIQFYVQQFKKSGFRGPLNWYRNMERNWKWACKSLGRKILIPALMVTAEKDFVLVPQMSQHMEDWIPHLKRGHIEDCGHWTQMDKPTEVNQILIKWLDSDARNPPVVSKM

Compound | inhibition
Cc1cccc(NC(=O)c2ccc(OCC(=O)NCc3ccccc3)cc2)c1C | 3.8%
Cc1ccc2nc(Nc3ccccc3O)nc(-c3ccccc3)c2c1 | 0.8%
CC1=NN(C(=O)Cc2ccc(C)cc2)C(O)(c2cccnc2)C1 (stereo not drawn) | 3.6%
CCC(=O)OCc1c(C(F)(F)F)nn(C)c1Oc1cccc(C(F)(F)F)c1 | 7.8%
COc1ccc(-c2cc(C(=O)n3cnc4ccccc43)c3ccccc3n2)cc1 | -13.6%
C=CCNC(=O)c1sc(SC)cc1-c1ccc(Cl)cc1 | -13.7%
CC(C)NS(=O)(=O)c1ccc(NC(=O)C2CCCCC2)cc1 | -3.1%
Cc1cccc(NC(=S)Nc2ccc(Br)cc2)c1 | 17.8%
c1ccc2c(C[n+]3csc4ccccc43)cccc2c1 | -9%
CC(C)C(NS(=O)(=O)c1cccs1)C(=O)Nc1nc(C(C)(C)C)cs1 (stereo not drawn) | 3.1%
N#Cc1ccsc1NC(=O)CN1CCCCC1 | -1.4%
COc1ccc(/C=C(/NC(=O)c2ccc(C)cc2)c2nc3ccccc3[nH]2)cc1OC | 1.8%
Cc1ccccc1CSCCNC(=O)c1ccc(Cl)c(S(=O)(=O)N2CCOCC2)c1 | 83.4% (active)
c1ccc2c(CSCc3nc4ccccc4[nH]3)cccc2c1 | 10.5%
Cc1ccc(/C=N/NC(=O)C(NC(=O)c2ccccc2)c2n[nH]c(=O)c3ccccc23)cc1 (stereo not drawn) | -0.8%
C=CCNc1cnn(-c2ccc(C)cc2)c(=O)c1Cl | 1.9%
CCCCNC(=O)c1onc(CSc2cccc(OC)c2)c1C(=O)O | -10.5%
O=C(CN1CCCCCC1)Nc1ccc(Br)cc1Br | 9.4%
CCOC(=O)COc1cc(OCC(=O)OCC)c2c(=O)cc(-c3ccccc3)oc2c1 | -14.8%
CCCCn1c(=S)[nH]c2cc(S(=O)(=O)N3CCCCC3)ccc21 | 6.5%
O=C(NC1CCCCC1)c1cc([N+](=O)[O-])ccc1N1CCOCC1 | 2.6%

Compound | inhibition
CCOC(=O)c1ccc(NC(=O)CSc2nnc(COc3ccccc3OC)n2C)cc1 | 9.6%
Nc1nc(Br)c2ccccc2c1-c1ccc(F)cc1 | 4.8%
Cc1cccc(-n2cnc(C(=O)Nc3cccnc3)c2)n1 | -6.9%
O=C(Cc1ccc2c(c1)CCCC2)Nc1ccccc1Cl | 7.7%
Cc1ccccc1N/N=C/c1ccc(N2CCOCC2)cc1 | -9.2%
CCc1c(C)nc2ncnn2c1N1CCC(C(=O)NCc2ccc3c(c2)OCO3)CC1 | 83.3% (active)
CONC(=O)c1cc(OCC(F)(F)F)ccc1OCC(F)(F)F | 6%
Cc1c(Br)c([N+](=O)[O-])nn1C(C)C(=O)Nc1nccs1 (stereo not drawn) | -4.7%
CS(=O)(=O)N1CCN(c2ccc(C(=O)NC3C4CC5CC(C4)CC3C5)cc2[N+](=O)[O-])CC1 (stereo not drawn) | -10.1%
CN(C)c1ccc(NC(=S)N(CCc2ccccc2)C2CC(=O)N(c3c(Cl)cccc3Cl)C2=O)cc1 (stereo not drawn) | 7.8%
O=C(CSc1ncnc2c1cnn2CCc1ccccc1)Nc1ccc(F)cc1 | 20.5%
COc1cnc(SCc2ccc(Cl)c(Cl)c2)nc1Cl | -5.2%
COc1ccc(Cl)cc1NC(=O)CN(C)C(=O)CNC(=O)C12CC3CC(CC(C3)C1)C2 | 15.5%
Clc1ccc(-c2cc(COc3ccccc3)no2)cc1Cl | -1.1%
COc1ccccc1CSc1nc2ccccc2[nH]1 | -2.6%
CC(C)NC(=O)NC(=O)COC(=O)c1ccc(NC(=O)CC#N)cc1 | -6%
O=c1cc(N2CCN(Cc3ccccc3)CC2)c(-c2ccccc2)n[nH]1 | 5.8%
O=C(Nc1ccc(-n2ccnc2P(=O)(O)c2ccccc2)cc1)c1ccccc1Br | -9.1%
CCOc1cccc(SCc2noc(C(=O)NC(C)C)c2C(=O)O)c1 | -1.8%
O=C1c2ccccc2C(=O)c2c1cccc2N1CCN(CCO)CC1 | 5.4%
COC(=O)CN(C(=S)Nc1ccc(Cl)cc1)C1CC(=O)N(c2ccc(OC)cc2)C1=O (stereo not drawn) | 12.2%

Compound | inhibition
COc1ccc2c(c1)SC(C)CC2=O (stereo not drawn) | -11.8%
Cc1ccc(NC(=S)Nc2ncccc2C)c(C)c1 | 6.9%
CC(=O)c1cn(CCCCCCCCCCn2cc(C(C)=O)c(=O)[nH]c2=O)c(=O)[nH]c1=O | -2%
O=C(/C=C/c1ccc(Cl)cc1Cl)NCc1ccco1 | 19.3%
CC(Cc1cccs1)NC(=O)NC1CCCCC1 (stereo not drawn) | 92.6% (active)
Cc1ccccc1CSCCNC(=O)c1ccc(N(C)S(=O)(=O)c2ccccc2)cc1 | 36.1%
Cc1cc([N+](=O)[O-])c(NC2CCCCC2)c([N+](=O)[O-])c1 | -4.6%
Cc1ccc(-c2nnc(-n3nnc4ccccc43)c3ccccc23)cc1 | -3.9%
COc1ccc(CCNC(=S)NC(=O)/C=C/c2ccc(C)cc2)cc1OC | -0.9%
O=C(c1cccc(F)c1)N1CCN(c2ccc([N+](=O)[O-])c(N3CCCCC3)c2)CC1 | 6.5%
COc1cc(OC)c(/C=N/NC(=O)c2ccc([N+](=O)[O-])cc2)cc1Br | 35.2%
COc1ccc(/C=C2\CCCC3C2=NN(C(=O)c2scnc2C)C3c2ccc(OC)cc2)cc1 (stereo not drawn) | -10.6%
Cc1noc(C)c1S(=O)(=O)N(CC(=O)NCc1ccc(Cl)cc1)c1ccc2c(c1)OCO2 | 14.5%
COc1ccccc1OCCNc1cc(N2CCOCC2)ccc1[N+](=O)[O-] | -3.3%
CC(=O)N(C)c1ccc(NC(=O)C(F)(F)F)cc1 | 3.7%
CC(C)c1ccc(/C=C/C(=O)NNC(=O)c2cccnc2)cc1 | -2.9%
Cc1ccc(-n2nc(N)c3c(=O)oc(N(C)C)nc32)cc1 | 10.2%
Cc1ccc2nc(SCc3nnc(-c4ccccc4[N+](=O)[O-])o3)c(C#N)cc2c1 | 0.2%
CC(C)(CCl)C(=O)Nc1ccc(Sc2ccc(F)cc2)cc1 | 28.4%
COc1ccc(C(=O)NCCc2ccc(S(N)(=O)=O)cc2)cc1OC | 6.9%
CCOc1ccc(NC(=O)Nc2ccc(N(C)C(C)=O)cc2)cc1 | 82.3% (active)
